An excerpt weighted towards active compounds, which were near 1.2% of everything screened.
EBV gp42 inh: Epstein-Barr virus gp42 inhibitors, primary screen, biochemical, uHTS, fluorescence polarization; Glycoprotein 42 (Epstein-Barr virus (strain AG876)), Q1HVG2; Fluorescence polarization binding assay, mP read-out; inhibition, % (tested at 21.74 µM); hit rate 0.42% among 220,000; AID 1085, 2008; in the data active means inhibition above about 50%
zVAD death inh: inhibitors of zVAD-triggered necroptosis, primary screen, L929 cells. L929 zVAD necroptosis rescue, ATP luminescence, 24 h; with zVAD 60 µM. viability rescue, % at 10 µM. hit rate 0.38% among 220,000. AID 1377, 2008;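 active means activation, scaled between plate controls, above about 75%, limit read from the data; inactive means activation under that limit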;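 further: 0% = zVAD with DMSO and 100% = DMSO alone without zVAD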
TNF death inh: inhibitors of TNF-alpha triggered necroptosis, primary screen, cell-based, Jurkat FADD-/-, single concentration | Jurkat FADD-/- TNF necroptosis rescue, ATP luminescence, 24 h; 0 = TNF only, 100 = no-TNF cells | activation (protection from cell death), % at 10 µM | hit rate 0.068% among 220,000 | AID 463075, 2010;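 active means activation, meaning protection from cell death, of at least 50% relative to plate controls; inactive means activation below 50%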;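 further: necroptosis triggered by 40 ng/mL TNF-alpha added together with compound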
eIF4E-4G inh: eIF4E–eIF4G protein interaction inhibitors, primary screen, biochemical, uHTS, TR-FRET, eIF4GI fragment. Eukaryotic translation initiation factor 4E (Mus musculus) + Eukaryotic translation …. TR-FRET eIF4E-eIF4GI(517-606) binding, 2 h. inhibition, % at 21.7 µM. hit rate 0.37% among 220,000. AID 782, 2007;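 active means inhibition above about 30%, limit read from the data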;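 further: 0% = full FRET control wells and 100% = background wells lacking eIF4GI fragment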
Target sequence (P63073 whole entry, looked up, the tested form may be a part): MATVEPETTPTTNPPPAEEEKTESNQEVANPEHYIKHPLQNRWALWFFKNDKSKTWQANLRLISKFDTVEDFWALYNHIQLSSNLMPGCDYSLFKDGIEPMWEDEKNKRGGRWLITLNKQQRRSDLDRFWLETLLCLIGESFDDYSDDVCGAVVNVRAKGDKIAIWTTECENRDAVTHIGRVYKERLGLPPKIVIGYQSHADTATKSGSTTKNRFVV
Target sequence (Q04637 whole entry, looked up, the tested form may be a part): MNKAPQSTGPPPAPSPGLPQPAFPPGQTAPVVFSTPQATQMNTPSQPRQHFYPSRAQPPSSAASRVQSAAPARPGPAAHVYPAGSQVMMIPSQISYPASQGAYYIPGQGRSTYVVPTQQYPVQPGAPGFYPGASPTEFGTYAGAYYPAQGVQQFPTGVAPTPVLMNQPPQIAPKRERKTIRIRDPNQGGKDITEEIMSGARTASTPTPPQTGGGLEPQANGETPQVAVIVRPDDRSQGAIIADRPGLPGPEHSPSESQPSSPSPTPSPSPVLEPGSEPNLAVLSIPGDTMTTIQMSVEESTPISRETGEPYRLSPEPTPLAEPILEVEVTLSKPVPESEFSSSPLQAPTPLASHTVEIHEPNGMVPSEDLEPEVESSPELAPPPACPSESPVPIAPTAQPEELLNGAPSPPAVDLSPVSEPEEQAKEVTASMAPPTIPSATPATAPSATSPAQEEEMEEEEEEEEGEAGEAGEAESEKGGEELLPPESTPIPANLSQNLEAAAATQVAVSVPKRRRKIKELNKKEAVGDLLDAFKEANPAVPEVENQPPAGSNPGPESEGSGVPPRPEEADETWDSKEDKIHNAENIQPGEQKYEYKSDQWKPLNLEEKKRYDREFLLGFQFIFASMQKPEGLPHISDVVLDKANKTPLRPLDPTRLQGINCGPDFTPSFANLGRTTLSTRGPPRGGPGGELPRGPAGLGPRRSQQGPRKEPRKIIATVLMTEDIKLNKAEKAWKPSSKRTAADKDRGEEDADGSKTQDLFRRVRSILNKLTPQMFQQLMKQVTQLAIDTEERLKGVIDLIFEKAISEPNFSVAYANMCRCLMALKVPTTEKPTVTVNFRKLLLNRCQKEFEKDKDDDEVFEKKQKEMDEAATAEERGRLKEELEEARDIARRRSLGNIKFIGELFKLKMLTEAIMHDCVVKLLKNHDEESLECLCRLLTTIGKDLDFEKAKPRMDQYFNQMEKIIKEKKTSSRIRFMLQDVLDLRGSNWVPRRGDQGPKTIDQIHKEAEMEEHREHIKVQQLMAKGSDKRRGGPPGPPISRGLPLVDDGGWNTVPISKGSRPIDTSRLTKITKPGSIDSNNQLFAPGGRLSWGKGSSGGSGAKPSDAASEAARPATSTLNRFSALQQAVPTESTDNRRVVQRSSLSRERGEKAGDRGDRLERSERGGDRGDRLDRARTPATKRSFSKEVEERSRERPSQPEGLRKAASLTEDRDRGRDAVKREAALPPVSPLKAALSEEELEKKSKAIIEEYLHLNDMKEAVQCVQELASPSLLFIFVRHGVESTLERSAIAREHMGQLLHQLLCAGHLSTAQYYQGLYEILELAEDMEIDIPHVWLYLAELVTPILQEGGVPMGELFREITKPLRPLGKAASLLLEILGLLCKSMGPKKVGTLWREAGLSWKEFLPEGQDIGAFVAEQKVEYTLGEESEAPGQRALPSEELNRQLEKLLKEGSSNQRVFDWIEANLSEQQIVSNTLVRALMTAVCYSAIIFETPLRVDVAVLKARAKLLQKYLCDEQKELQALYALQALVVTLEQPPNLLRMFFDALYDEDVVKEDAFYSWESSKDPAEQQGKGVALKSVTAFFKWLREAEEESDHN
* = called active by the depositor; / = no result shown; ! = a repeat was not active; [ ] = another dose, or the depositor's remark.

SMILES	EBV gp42 inh	zVAD death inh	TNF death inh	eIF4E-4G inh
Cc1cc(C)cc(C(=O)NCC(=O)OCC(=O)Nc2cccnc2Cl)c1	-5	3	1	-1
CC(=O)Nc1cccc(NC(=O)CSc2nnnn2Cc2ccccc2)c1	5	0	-4	-3
CCn1c2ccccc2c2cc(NC(=O)c3coc(=O)c(Br)c3)ccc21	97*	-1	-26	22
O=C(c1ccc([N+](=O)[O-])c(CS(=O)(=O)c2ccc(Cl)cc2)c1)N1CCCC1	-16	-1	0	-5
OCC(CO)(CO)NC(=S)Nc1cc(Cl)cc(Cl)c1	-16	0	2	97*
COc1cc2ccccc2cc1C(=O)NCC(c1cccs1)N(C)C (stereo unspecified)	-12	11	4	6
CCCOc1ccc(NC(=O)c2c(-c3ccccc3)noc2C)cc1	-17	-1	0	4
O=c1cc(O)c2ccc(O)cc2o1	5	0	0	3
CC(C)[C@@H]1C=C(C(=O)O)O[C@H](OCCCCO)C1	-9	-1	1	97*
Cc1ccc(S(C)(=O)=N/C=C2\C(=O)c3sccc3N(C)S2(=O)=O)cc1 (stereo unspecified)	0	0	0	3
CN(C)S(=O)(=O)c1ccc(NC(=O)c2ccc3ncsc3c2)cc1	-19	7	0	1
C=CCN1C(=O)CS/C1=N/c1nccs1	-10	0	2	-6
O=C(N/N=C/C1C(c2ccccc2)C1(Cl)Cl)c1cccc(Br)c1 (stereo unspecified)	-10	0	-4	17
O=[N+]([O-])c1ccc2[nH]c(O)c(N=NC(=S)Nc3cccnc3)c2c1	59*	-1	-2	-13
COc1ccc(-c2c(C#N)c(N)nc3sc(C(=O)c4ccccc4)c(N)c23)cc1	81*	0	6	3
CCCN1C(=O)C2(C(C(=O)c3ccc(C)o3)=C(O)C(=O)N2CCCOC)c2ccccc21 (stereo unspecified)	7	0	1	96*
COc1cc(NC(=O)c2ccno2)cc(C(=O)Nc2cccc(C(F)(F)F)c2)c1	-11	2	3	-5
COC(=O)C1Cc2ccccc2CN1C(=O)CCl (stereo unspecified)	7	10	-3	5
Cc1cccc(NC(=O)c2cc(NC(=O)C3CCCCC3C(=O)O)ccc2N2CCCCC2)c1 (stereo unspecified)	-8	6	4	1
Cc1cc(O)c(/C=N/OCc2ccc(Cl)cc2Cl)c(=O)o1	-3	5	1	76*
O=C(NNC(=O)C1CC=CCC1C(=O)O)c1ccc(Cl)cc1 (stereo unspecified)	8	3	0	4
N#C/C(=C\c1ccc(Cl)cc1)c1nc2ccccc2o1	-8	2	2	0
CCOc1ccccc1NC(=O)N1CCC(NC(=O)c2cccc(C)c2)CC1	-15	0	1	56*
COc1ccc2nc(NC(=O)Cc3ccc(OC)c(S(=O)(=O)N4CCOCC4)c3)sc2c1	-5	92*	4	4
CC(=O)OCCNc1cc(N2CCN(C)CC2)c2noc3c2c1C(=O)c1ccccc1-3	12	18	2	-7
SMILES	EBV gp42 inh	zVAD death inh	TNF death inh	eIF4E-4G inh
O=C(Nc1cccc2cccnc12)c1ccc(Br)o1	-4	76*	-5	2
Cc1cc(C)nc(Nc2nc3ccccc3[nH]2)n1	-7	0	-1	-4
CCN(CC)c1nc2ccccc2nc1C(C#N)C(=O)NCCc1ccccc1 (stereo unspecified)	78*	0	1	-3
COc1ccc2ccccc2c1/C=N/NC(=O)c1sc(N)c(C#N)c1C	-12	1	3	-2
CCN1CCN(CC(=O)N2N=C(c3cccs3)CC2c2ccc(OC)c(OC)c2)C(=O)C1=O (stereo unspecified)	64*	0	0	0
CC(C)COP(=O)(OCC(C)C)C(O)c1ccc(N(C)C)cc1 (stereo unspecified)	-18	4	1	3
CCOC(=O)c1ccccc1NC(=O)Cn1cnc2c(nnn2-c2ccc(C)cc2)c1=O	-6	2	-1	50*
Cc1ccc(C(=O)NN2C(=O)/C(=C/c3cccn3C)SC2=S)cc1	-97	0	3	10
CCN1CCN(c2nc3ccccc3nc2C(C#N)S(=O)(=O)c2ccc(C)cc2)CC1 (stereo unspecified)	-21	0	0	2
CCN(CC)c1ccc(/C=c2\sc3nnc(-c4ccccc4Cl)n3c2=O)cc1	193*	1	-1	-34
O=C1c2cccc3c(N4CCCCC4)ccc(c23)C(=O)N1c1ccccn1	129*	0	-2	-2
Cc1ccc[n+](-c2[nH]c(=O)sc2/C=N/NC(=O)c2ccccc2[O-])c1	53*	0	1	0
CCn1c(SCC(=O)N/N=C/c2ccccc2OCC(=O)O)nnc1-c1ccc(C)cc1	-6	1	2	0
CN(C)c1cc(-c2ccc(Cl)c(Cl)c2)oc(=O)c1Cl	13	0	-3	3
O=C(CCNS(=O)(=O)c1cccs1)N1CCCCCC1	-8	0	-2	38*
O=[N+]([O-])c1cc(/C=N\Nc2nccs2)ccc1O	93*	0	-2	49*[fluorescence artefact?]
CN(C)S(=O)(=O)c1cccc(NC(=S)N(CCC#N)Cc2cccnc2)c1	10	2	1	-3
Cc1nn(Cc2ccc(Cl)cc2)c(C)c1NC(=O)CSc1nc2c(c(C(F)(F)F)n1)CCc1ccccc1-2	-17	0	-3	1
Cc1cccc(Nc2nc(N)nc(CCl)n2)c1C	-18	0	-26	2
Nc1c(C(=O)NC2CC2)sc2nc3c(c(-c4ccco4)c12)CC/C3=C/c1ccco1	104*	0	2	27
CCCOC(=O)c1ccc(OCC(O)CN2CCN(C(=O)c3ccccc3)CC2)cc1 (stereo unspecified)	0	0	-6	34*
Cc1n[nH]c(=O)nc1NCc1ccco1	-3	-1	-2	74*
CCc1nnc(NC(=O)Cn2nc(-c3ccccc3OC)ccc2=O)s1	5	0	-4	36*
CCN1C(=O)[C@@H]2C(C(=O)c3cnccn3)=NN[C@@H]2C1=O	-9	0	5	1
CC(=O)c1c(C)[nH]c(C(=O)OCC(=O)NCCc2ccc(F)cc2)c1C	4	1	-3	5
O=C(Nc1cccc([N+](=O)[O-])c1)c1cccc(C(=O)Nc2cccc([N+](=O)[O-])c2)c1	-9	2	0	35*
Cc1sc(NC(=O)Cn2nc(C(F)(F)F)cc2C)c(C(=O)OC(C)C)c1C	-22	0	-1	31*
Cc1c(N=C2N=C(NC(=O)c3cccs3)c3ccccc32)c(=O)n(-c2ccccc2)n1C	125*	58	-8	-7
CCCSCC(=O)Nc1ncc2c(n1)-c1ccccc1CC2	60*	2	0	4

High-throughput results from PubChem BioAssay.
